This is an account of results in PubChem BioAssay AID1347088 (National Center for Advancing Translational Sciences (NCATS), 2019).

The test in a line: qHTS for Inhibitors of the Functional Ribonucleoprotein Complex (vRNP) of Lymphocytic Choriomeningitis Arenaviruses (LCMV): Viability assay - Alamar blue signal for LCMV Confirmatory Screen. On the technique in general: qHTS replaces the single test concentration by a dilution series.

Each structure is given as a SMILES string. Inconclusive results are not listed. Entries that show only a call come without a potency. Activity calls are given as the source filed them. The call rests on the fitted dose curve.

As for `CNCCCC1c2ccccc2C=Cc2ccccc21`, the Potency is 27.3 µM (active).
In the case of `CO/C=C(/C(=O)OC)c1ccccc1Oc1cc(Oc2ccccc2C#N)ncn1`, the Potency is 49.8 µM (active).
The same measure for `COc1ccc2c(c1OC)CN1CCc3cc4c(cc3C1C2)OCO4` (centres undefined): “inactive”; for `CCCCCC[C@H]1C(=O)O[C@H](C)[C@H](NC(=O)c2cccc(NC=O)c2O)C(=O)O[C@@H](C)[C@@H]1OC(=O)CC(C)C`: “inactive”; for `CC(O)C(O)[C@H]1CNc2nc(N)[nH]c(=O)c2N1` (some centres undefined): “inactive”.
As for `COc1ccc(Cc2nccc3cc(OC)c(OC)cc23)cc1OC`, the Potency result was “inactive”.
As for `CC[C@@]1([C@@H]2O[C@@H]([C@H]3O[C@@](O)(CO)[C@H](C)C[C@H]3C)C[C@H]2C)CC[C@H]([C@]2(C)CC[C@]3(C[C@H](O)[C@@H](C)[C@@H]([C@@H](C)[C@@H](OC)[C@H](C)C(=O)O)O3)O2)O1`, the Potency was 5.95 µM (active).
The same measure for `O=C(Nc1ccc([N+](=O)[O-])cc1Cl)c1cc(Cl)ccc1O`: 3.43 µM (active).
The same measure for `CCC[C@H](N[C@@H](C)C(=O)N1[C@@H]2CCCC[C@H]2C[C@H]1C(=O)O)C(=O)OCC`: “inactive”; for `O=c1[nH]c2ccccc2n1C1CCN(CCCC(c2ccc(F)cc2)c2ccc(F)cc2)CC1`: “inactive”.
In the case of `CC(O)(P(=O)(O)O)P(=O)(O)O` it was “inactive”; in that of `FC(F)(F)c1ccc(C=Cc2nc(COc3ccc(CCCCn4ccnn4)cc3)co2)cc1`, “inactive”; in that of `CCN(CC)C(=O)N[C@@H]1C=C2c3cccc4[nH]cc(c34)C[C@@H]2N(C)C1`, “inactive”.
`CC12C(=O)OC(=O)C1(C)C1CCC2O1` (centres undefined): the Potency is 8.63 µM (active).
